Only some compounds are listed: those with a hit (about 19% of all), similar ones and a draw of the others.
DT40 TDP1 no CPT: qHTS for Inhibitors of human tyrosyl-DNA phosphodiesterase 1 (TDP1): qHTS in cells in absence of CPT; DT40 Tdp1-/- hTDP1 cells, no CPT, ATP luminescence, 48 h; Potency, µM (top dose mostly 46.2 µM), inactives show at the highest dose activity change, negative = growth inhibition, actives largely listed as inhibitors; 420,000 tested, 15% active; also: potency is read from the fitted curve at half-maximal effect; % is scaled to controls: 0 for no effect and ±100 for the full control effect; nearly all actives have a fitted effect of over 55% in size
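Readout: luminescence from CellTiter-Glo after 30 min in the dark at RT. Cells: DT40 Tdp1-/- with stable hTDP1, 400/well. Exposure: compounds alone, ≥48 hr, 37 °C.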
TGFb inhibitor: blocks TGF-b signaling. Potency, µM (titrated, usually from 46.1 µM), for inactives: top-dose activity, negative = inhibition, hits mostly inhibitors. HepG2 CAGA-GFP TGF-b/SMAD3 reporter, GFP fluorescence, 18 h; TGF-beta stimulated, 500 pg/mL final. AID 588855. 410,000 tested, 1.2% active; also: potency is read from the fitted curve at half-maximal effect; % is scaled to controls: 0 for no effect and ±100 for the full control effect; nearly all actives have a fitted effect of over 65% in size
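Inhibition of TGF-beta-driven CAGA-GFP reporter expression in HEPG2 cells is measured by cellular GFP fluorescence after 18 h stimulation with 500 pg/mL recombinant TGF-beta in 1% FBS medium at 37 degrees C.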
IL-1B inflam inh: inflammasome signaling inhibition, IL-1 beta readout; 360,000 tested, 4.7% active; activity change, % at 57.5 µM; THP-1 LPS/ATP IL-1B secretion, AlphaLISA, 16 h; hits give low values; in the data active = activity change below about -50%; inconclusive = mostly about -30% to -49%; also: % is scaled to controls: 0 for no effect and ±100 for the full control effect
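THP-1 cells pretreated 1 hr with compounds (up to 57.5 uM final), then stimulated with LPS (250 ng/mL final) plus ATP (1.25 mM final); secreted IL-1B measured by AlphaLISA after 16 hr, decreased signal indicating inhibition.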
TDP1 cell CPT: DT40-hTDP1 cell growth loss with CPT; chicken DT40 Tdp1-/-;hTDP1 cells + 20 nM CPT, ATP luminescence, 48 h; Potency, µM (series often up to 46.2 µM), inactives show at the top dose activity change, negative = growth inhibition, hits mostly inhibitors; 420,000 tested, 12% active; also: potency is read from the fitted curve at half-maximal effect; % is scaled to controls: 0 for no effect and ±100 for the full control effect; nearly all actives have a fitted effect of over 55% in size
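Chicken DT40 Tdp1-/- cells complemented with human TDP1, 400 cells/well, exposed to compounds plus 20 nM camptothecin for at least 48 h at 37 C; viability read as ATP content by CellTiter-Glo luminescence.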
HepG2 viability: HepG2 cytotoxicity, counter-screen for TGF-b inhibitors | HepG2 CAGA-GFP viability, ATP luminescence, 18 h | Potency, µM (doses to about 46.1 µM), for the others: at the highest dose activity change, negative = cytotoxicity, most hits filed as cytotoxic | 410,000 tested, 0.76% active | AID 588856; also: potency is read from the fitted curve at half-maximal effect
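CellTiter-Glo luminescence gave cytotoxicity after 18 hours at 37 degrees C. The cells were HepG2 CAGA-GFP in 1% FBS DMEM, stimulated with 500 pg/mL TGF-beta after compound addition. %Activity was normalised to no-cell wells (complete cell-killing) and DMSO (no toxicity), and curves were fitted and classified.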
ASM inhibitor: human S-ASM enzyme inhibition; P17405; placental ASM, HMU-PC fluorogenic substrate, 60 min; Potency, µM (series often up to 57.5 µM), inactives show at the top dose activity change, negative = inhibition, hits mostly inhibitors; 340,000 tested, 0.006% active; AID 504937; also: potency is read from the fitted curve at half-maximal effect
Target sequence (P17405 47-631 limits assumed): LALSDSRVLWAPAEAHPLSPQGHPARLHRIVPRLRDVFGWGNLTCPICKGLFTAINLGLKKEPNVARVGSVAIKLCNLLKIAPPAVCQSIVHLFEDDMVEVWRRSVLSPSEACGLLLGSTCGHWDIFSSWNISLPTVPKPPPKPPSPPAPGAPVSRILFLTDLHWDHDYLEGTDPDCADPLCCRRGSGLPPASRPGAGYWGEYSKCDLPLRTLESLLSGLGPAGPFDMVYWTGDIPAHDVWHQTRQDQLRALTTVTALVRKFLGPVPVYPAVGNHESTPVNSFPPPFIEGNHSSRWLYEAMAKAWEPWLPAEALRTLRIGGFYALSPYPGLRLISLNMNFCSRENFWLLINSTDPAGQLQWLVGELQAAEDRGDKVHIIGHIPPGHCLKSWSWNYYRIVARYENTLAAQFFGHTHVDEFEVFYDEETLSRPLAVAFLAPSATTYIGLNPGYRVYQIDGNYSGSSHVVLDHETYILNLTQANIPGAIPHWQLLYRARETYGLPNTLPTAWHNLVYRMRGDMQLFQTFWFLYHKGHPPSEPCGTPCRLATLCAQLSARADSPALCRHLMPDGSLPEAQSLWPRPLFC
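qHTS format. ASM enzyme prepared from human placenta hydrolyses the fluorogenic substrate HMU-PC0 (9 uM final) over 60 min at 37 °C after a 10 min compound preincubation.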
Active calls of the source: *; i = inactive; ? = inconclusive; . = no result given; ! = a repeat was not active; [ ] = dose if it differs, or a comment. Unless noted, calls follow the shape of the dose curve; as a rule, active = well fitted curve in the direction sought with a large enough effect; inconclusive = small, poorly fitted or top-dose-only effect, or another doubt; inactive = no such curve, though single readings can be large; an effect the other way counts as inactive or inconclusive.

SMILES	DT40 TDP1 no CPT	TGFb inhibitor	IL-1B inflam inh	TDP1 cell CPT	HepG2 viability	ASM inhibitor
CC1CCc2nc(NC(=O)CCSc3ccccc3)sc2C1 (stereo not drawn)	-10%	-11%	-12	-7%	-10%	3%
CC(C)CC#Cc1ccc2c(c1)O[C@H](CN(C)C(=O)Cc1ccncc1)[C@H](C)CN([C@H](C)CO)S2(=O)=O	26µM*	?	-28	?	-46%	.
O=C(CCC1N=C2c3ccccc3N=C(SCc3ccccc3Cl)N2C1=O)NCc1ccco1 (stereo not drawn)	18µM*	-17%	?	?	-20%	12%
CCN(CC)CCN(C(=O)c1ccco1)c1nc2c(C)cccc2s1	21µM*	-13%	.	15µM*	-31%	.
CC(C)c1ccc(NC(=O)C(Cc2ccccc2)NS(=O)(=O)c2ccc3c(c2)oc(=O)n3C)cc1 (stereo not drawn)	?	-10%	.	?	-15%	.
CCOc1ccc(/C=C/C(=O)N(CC)CC(=O)Nc2ccc3c(c2)OCCO3)cc1OC	-21%	-9%	-7	-19%	7%	-1%
CCC(C)c1ccc(N(CC(=O)NC(C)(C)C)C(=O)CNC(=O)c2cccs2)cc1 (stereo not drawn)	18µM*	-11%	-5	?	3%	0%
CCc1ccc(-c2n[nH]nc2C2=CC(=O)C[C@H](c3ccc(F)cc3)C2)cc1	2.9µM*	?	-29	?	-35%	.
CCOC(=O)[C@]12CCCC=C1N(Cc1ccccc1)C(=O)[C@H](CC(=O)NCc1ccccc1)C2	?	.	-5	?	.	.
O=C(Nc1ccc(S(=O)(=O)Nc2ccccn2)cc1)c1ccc(Cl)cc1Cl	-3%	-21%	40	-6%	-105%	-4%
CN(C(=O)NCc1noc2ccccc12)c1cccc(Cl)c1	-24%	-11%	.	-28%	-9%	.
Cc1ccc(C2C=CC(C#N)=CN2Cc2ccccc2)cc1 (stereo not drawn)	?	-9%	69	23µM*	-25%	.
Cc1ccc(N2C(=O)C(Cl)=C(N3CCCCCC3)C2=O)c(C)c1	15µM*	-13%	?	?	-5%	-7%
CCC(C)N1C(=O)N(c2cccc(Cl)c2)C(C)(O)CC1(C)C (stereo not drawn)	-29%	14%	-2	?	2%	1%
Cc1ccc2c(=O)cc(C(=O)Nc3nnc(CC(C)C)s3)oc2c1C	2%	1%	.	23%	3%	.
O=C(C[n+]1cc(-c2ccccc2)n2c1CCC2)Nc1nc(-c2ccccc2)cs1	23µM*	9%	0	?	-29%	-1%
CC(=O)N1CCC[C@H]1C(=O)N1CCc2c(cnc(C)c2CNC(=O)/C=C/c2cccs2)C1	-3%	.	.	-6%[9.04 µM]	.	.
Cc1ccc(C(=O)Nc2ccc3c(c2)OCO3)cc1S(=O)(=O)N1CCCC1	7.3µM*	-5%	-3	?	-1%	0%
O=C(N/N=C/c1cccnc1)c1cc2c(ccc3ccccc32)o1	?	2%	-4	-20%	-24%	5%
COc1cc(OC)c2nc(-c3cc4c(c(OC)c3)OCCN(C(=O)C(C)c3n[nH]c(=O)c5ccccc35)C4)cc(C)c2c1 (stereo not drawn)	-15%	.	.	18%[9.04 µM]	.	.
Cc1cc(CC(=O)O)c(C)n1-c1ccc(Cl)cc1	?	.	.	-15%	.	.
Cc1cccn2c(=O)c(/C=C(\C#N)c3nc4ccccc4s3)c(Oc3ccc(Br)cc3)nc12	6.5µM*	2%	.	7.3µM*	2%	.
NS(=O)(=O)c1ccc(CCNC(=O)C(=O)NCC2OCCN2S(=O)(=O)c2ccc(Cl)cc2)cc1 (stereo not drawn)	?	7%	54	23µM*	-2%	6%
COc1cc(CNC2CCCc3ccccc32)cc(OC)c1OC (stereo not drawn)	21µM*	3%	-13	?	-24%	0%
C(=C\c1cccs1)/c1ccccn1	0%	7%	.	0%	32%	.
SMILES	DT40 TDP1 no CPT	TGFb inhibitor	IL-1B inflam inh	TDP1 cell CPT	HepG2 viability	ASM inhibitor
CNS(=O)(=O)c1cn(CC(=O)Nc2ccc(OC)c(Cl)c2)cc1S(=O)(=O)NC	-9%	0%	.	0%	-7%	.
CCOc1ccc(NS(=O)(=O)c2ccc(C(=O)N3CCN(c4ncccn4)CC3)cc2)cc1	8.2µM*	-21%	0	9.2µM*	17%	-1%
COC(=O)CSc1nc(C)c(C(=O)Nc2ccccc2C)c(-c2ccc(Cl)cc2)c1C#N	?	-3%	-76*	?	-14%	25%
COc1ccc(C(C)=O)cc1CSc1nc(NCCc2ccccc2)c2ccccc2n1	10µM*	?	.	18µM*	-6%	.
COCCn1c(C)cc(O)c(C(c2cccc(F)c2)N2CCN(c3ccccc3)CC2)c1=O (stereo not drawn)	5%	6%	.	-5%	1%	.
CC(NC(=O)c1ccc(Cl)cc1)c1nnc(SCC(=O)NC2=NCCS2)n1C (stereo not drawn)	-5%	3%	-9	5%	-12%	9%
COc1cc(F)ccc1-c1csc(C(O)c2ccccc2)n1 (stereo not drawn)	?	-2%	-16	26µM*	-32%	.
O=C(N/N=C/c1cc(Br)ccc1OC(=O)c1ccc(Br)cc1)c1ccncc1	6.5µM*	-26%	113	4.6µM*	-31%	-6%
CCCC(NC(=O)CCl)c1ccccc1 (stereo not drawn)	29µM*	?	-92*	13µM*	-26%	6%
CC1(C)C[C@H]2C3=CCC4[C@@]5(C)CC[C@H](O[C@@H]6O[C@H](C(=O)O)[C@@H](O)[C@H](O)[C@H]6O)[C@@](C)(CO)C5CC[C@@]4(C)[C@]3(C)C[C@H](O)[C@@]2(CO)[C@@H](O)[C@@H]1O (stereo partly drawn)	0%	2%	28	5%	-3%	1%
CCc1nc2c(OCCn3cccc3)cccn2c1N(C)C(=O)c1cccs1	-21%	-5%	-22	?	-5%	.
Cn1c(=O)c2[nH]c(SCCN)nc2n(C)c1=S	10%	7%	30	5%	0%	-2%
COc1cc(Br)c(CC(=O)NC2CC2)cc1OC	11%	0%	39	13%	1%	2%
COc1cccc(-c2nc3cc(SC)ccc3cc2CN(C(=O)c2sccc2C)C2CC2)c1	-2%	.	.	2%	.	.
CCc1ccc(/C=C/C(=O)c2c(C)cc(C)[nH]c2=O)cc1	16µM*	?	-120*	16µM*	-62%	-6%
CC(C)CN(Cc1cc(=O)oc2cc(-c3ccccc3)c(O)cc12)CC(C)C	?	?	8	?	-68%	4%
Cc1cccc(Nc2nc(C)cc(C)n2)c1	-12%	13%	-4	-5%	-3%	0%
Cc1nn(Cc2cccc(C(=O)NC34CC5CC(CC(C5)C3)C4)c2)c(C)c1Br	?	?	-25	?	-11%	-3%
O=c1cc(-c2ccc(O)cc2)oc2ccccc12	?	1%	5	?	2%	-1%

Screening results: PubChem, National Center for Advancing Translational Sciences (NCATS)
